This note sets out measurements from PubChem BioAssay (NCI).

The panel holds about 83,000 compounds, 20% with a hit somewhere; the sample as a whole holds those more often.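 Note: values are percent growth. 100 is the growth of untreated cells, values between 100 and 0 indicate rising inhibition; between -100 and 0 indicates cell death.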 A number with no mark means an inactive call. Active and inactive are the calls of the source. Rule for the calls: active = growth percent below 10; inactive = the rest.

The subject of this assay is MDA-MB-468 breast. The assay is described as follows: NCI-60 one-dose screen, 48 h (100 = growth as untreated, 0 = no growth, -100 = all killed). As to conditions: 10 µM unless noted.
Turning to `CCc1ccc(CCC(=O)Nc2ncc(Cc3cc(Cl)ccc3Cl)s2)o1`, the growth was -23% (active).
To `O=c1[nH]c(Sc2sc3ccc(Cl)cc3c2CBr)nc(=S)[nH]1` belongs 19.1%.
Take `CC(C)(C)NC(=O)C(OC(=O)C1CCc2cc(F)ccc2O1)c1ccccc1Cl` (centres undefined): the growth is 105%.
In the case of `CC(C)(C)c1ccc(C(=O)Nc2sc3c(c2C#N)CCC(=O)C3)cc1`, the growth is 2.73% (active).
To `CC(C)n1nc(-c2ccc3oc(N)nc3c2)c2c(N)ncnc21` belongs -34.1% (active); to `C=C1C(=O)O[C@H]2[C@H]1CC/C(COC(=O)CCSCCC(=O)OC/C1=C/CC[C@@]3(C)O[C@H]3[C@H]3OC(=O)C(=C)[C@@H]3CC1)=C\CC[C@@]1(C)O[C@@H]21`, -23.6% (active); to `O=S(=O)(NCCCNc1nccc(-c2c(-c3ccccc3)nc3sccn23)n1)c1ccc(F)cc1`, 35.5%.
`O=C1c2cccnc2C(=O)c2c1c(C(=O)OCCCN1CCCCC1)c1ccccn21`: the growth is 31.6%.
Take `O=C1C(Cl)=C(Cl)C(=O)c2c1nc1n2CCCC1`: the growth is 96.7%.
